Among all 360,000 compounds or so, about 10,000 (2.8%) were called active. Roughly 4% stayed inconclusive and do not appear here. Only a selection was taken, and actives are over-represented in it overall. Values without a mark were called inactive. Calls come from the whole dose curve; as a rule, active = well fitted inhibition curve with a large enough effect; inconclusive = small, poorly fitted or top-dose-only effect; inactive = flat fitted curve, though single readings scatter.
% is set by controls: 0 for no effect and ±100 for the full control effect; potency is the fitted concentration of half-maximal effect.

The test deals with Serine/threonine-protein kinase PLK1 (Homo sapiens) (UniProt P53350). The experiment in a line: qHTS for Inhibitors of PLK1-PDB (polo-like kinase 1 - polo-box domain): Primary Screen. For max response, negative = inhibition: series mostly up to about 57 µM. Note: nearly all actives have a fitted effect of over 65% in size. The conditions noted are these: Plk1 PBD binding of FITC phosphopeptide, fluorescence polarization.
Chain of Serine/threonine-protein kinase PLK1 (Homo sapiens) (P53350 whole entry, looked up, the tested form may be a part): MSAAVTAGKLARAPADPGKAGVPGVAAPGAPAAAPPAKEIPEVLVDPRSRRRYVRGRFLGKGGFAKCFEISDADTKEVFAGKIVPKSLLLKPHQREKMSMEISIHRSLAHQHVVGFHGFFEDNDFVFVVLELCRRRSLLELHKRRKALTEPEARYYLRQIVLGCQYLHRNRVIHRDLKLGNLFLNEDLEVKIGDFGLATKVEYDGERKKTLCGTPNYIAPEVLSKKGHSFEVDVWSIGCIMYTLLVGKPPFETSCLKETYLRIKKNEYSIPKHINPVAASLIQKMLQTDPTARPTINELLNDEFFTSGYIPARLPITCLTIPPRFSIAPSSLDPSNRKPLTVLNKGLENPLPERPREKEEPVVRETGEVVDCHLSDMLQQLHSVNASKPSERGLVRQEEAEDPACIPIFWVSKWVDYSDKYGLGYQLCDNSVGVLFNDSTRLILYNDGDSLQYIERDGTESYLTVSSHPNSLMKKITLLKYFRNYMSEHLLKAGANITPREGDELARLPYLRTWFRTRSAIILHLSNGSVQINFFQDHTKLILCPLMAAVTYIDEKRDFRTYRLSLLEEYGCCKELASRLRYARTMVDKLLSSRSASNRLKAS
On to `O=C(c1ccco1)N1CCN(C(=O)C2CC(c3ccc(Cl)c(Cl)c3)=NO2)CC1` (configuration not stated), for which the max response, negative = inhibition is -17%.
Same read-out and setting: under `Cc1cccc(C)c1NC(=S)N1CCCCCC1` stands -6.23%.
With `O=C(Nc1ccncc1)Nc1ccc(F)cc1`, the max response, negative = inhibition was 2.49%.
For `Cc1ccc(NC(=O)Cc2nnc(SCC(=O)Nc3nncs3)n2C)cc1`, the max response, negative = inhibition was -3.59%.
The same measure, in the same setting: then `CN(C)c1cc(-c2ccc(F)cc2)oc(=O)c1Cl`, with -4.6%.
In the case of `O=C(Oc1ccc(C(=S)N2CCOCC2)cc1)c1ccc(F)cc1`, the Potency is 21.2 µM (active).
For the compound `CC(=O)Nc1nc(N(C)C)nc(N(C)C)n1`, the max response, negative = inhibition is 6.17%.
Turning to `COc1ccc(N2CCN(C(=O)C3CCN(C(=O)c4ccccc4Cl)CC3)CC2)cc1`, the max response, negative = inhibition is 1.62%.
On the same count and under the same terms, then `CN(C)C(=O)c1cccc(-c2cnc3c(NC=O)cc(-c4ccc(F)cc4)cn23)c1`, with -19.5%.
On the same count and under the same terms, then `CCOC(=O)[C@]12CCCC=C1N(CCC1=CCCCC1)C(=O)[C@H](CC(=O)N1CCCCC1)C2`, with -0.904%; and `CS(=O)(=O)/C(C#N)=C/c1cccn1S(=O)(=O)c1ccc([N+](=O)[O-])cc1`, with -19.8%; and `O=C(NCc1ccc(F)cc1)c1cc(C2CCCCN2C(=O)c2ccccn2)on1` (configuration not stated), with -4.01%.
For the compound `C=CCn1c(=O)c(C(=O)Nc2ncccc2O)c(O)c2ccccc21`, the max response, negative = inhibition was -22.1%.
On the same count and under the same terms, then `O=C(CSc1ncn[nH]1)Nc1nc2c(F)c(F)c(F)cc2s1`, with -14.3%.
For the compound `Cn1c2c(c(=O)n(C)c1=O)C(c1cccc(F)c1)C(C#N)=C(N)O2` (configuration not stated), the max response, negative = inhibition is -22.7%.
As to `CN(C)c1nc(=Nc2cccc(Cl)c2)ss1`, the Potency was 6.7 µM (active).
Regarding `CCC(c1nc2ccccc2[nH]1)n1c(=O)c(-c2cccs2)nc2ccccc21` (configuration not stated), the max response, negative = inhibition was 7.42%.
Turning to `COc1ccc(OCc2nnc3n2N=C(c2ccccc2)C(CC(=O)O)S3)cc1` (configuration not stated), the Potency is 1.5 µM (active).
As for `COc1ccc(S(=O)(=O)N2CCOCC2)c(C)c1C`, the max response, negative = inhibition was -1.42%.
As for `CCOC(=O)c1sc(=S)n(-c2cccc(OC)c2)c1N`, the Potency was 14.1 µM (active).
For the compound `COc1cc(C)c(S(=O)(=O)N2CCOCC2)c(C)c1C`, the max response, negative = inhibition was -14.4%.
For the compound `CC1(C(=O)NS(=O)(=O)c2ccc3ccccc3c2)CCN1C(=O)C1(c2ccc(Cl)cc2)CCC1` (configuration not stated), the Potency is 42.3 µM (active).
Consider `COc1cc(-c2nnc(NC(=O)CS(=O)(=O)c3ccc(Cl)cc3)o2)cc(OC)c1OC`, for which the max response, negative = inhibition is -18.2%.
For the compound `CS(=O)(=O)c1ccc(Cl)c(NC(=O)Nc2ccccc2)c1`, the Potency was 23.8 µM (active).
With `Cc1cccnc1C(NC(=O)C1CCN(Cc2ccc(Cl)c(Cl)c2)CC1)c1ccc(Cl)cc1` (configuration not stated), the max response, negative = inhibition was -6.41%.
Turning to `Cc1nc2ccccn2c(=O)c1NC(=O)c1ccc(Br)o1`, the max response, negative = inhibition is -0.655%.
Consider `COc1cccc(NC(=O)C2(C)CCN2Cc2ccccc2Cl)c1` (configuration not stated), for which the max response, negative = inhibition is 4.24%.
As for `COC(=O)c1sc(N2CCN(Cc3ccccc3)CC2)nc1N`, the max response, negative = inhibition was -4.47%.
In the case of `N#Cc1cc([N+](=O)[O-])ccc1Oc1cccc(/C=N/NC(=O)c2ccc(Cl)cc2)c1`, the max response, negative = inhibition was 0.641%.
Turning to `CCOc1ccc(-c2nc(C)sc2CC(=O)O)cc1`, the max response, negative = inhibition was -0.634%.
The same measure, in the same setting: under `O=C(C[C@H]1CC[C@H]2[C@@H](COC[C@H](O)CN2C(=O)c2ccccn2)O1)N1CCN(c2ccccc2)CC1` stands -2.29%; under `Cc1ccc(C(=O)NCC(=O)NC2CC2)cc1`, -13.7%.
On the same count and under the same terms, then `CCc1nc2ccc(C(=O)Nc3ccc(OC)c(OC)c3)cn2c1N(C)C(=O)c1cccc(OC)c1`, with -6.83%.
Turning to `Cc1ccc(-n2c(SCC(=O)Nc3ccc4c(c3)OCO4)nnc2-c2ccccn2)cc1`, the max response, negative = inhibition was -3.49%.
The same measure, in the same setting: then `COc1ccc(-c2cc(C(=O)N3CCN(c4ccc(F)cc4)CC3)no2)cc1`, with -9.29%.
For the compound `OC[C@@H]1CN(Cc2cccs2)C[C@H](n2cnc3c(Nc4ccccc4)ncnc32)O1`, the max response, negative = inhibition is -1.6%.
`O=C(O)c1ccccc1-c1ccccc1C(=O)NCc1cccnc1`: the max response, negative = inhibition is -5.72%.

Source of the values: PubChem BioAssay AID720504 (National Center for Advancing Translational Sciences (NCATS), 2013).
